Source: the supplement of paper PMC6555819

Tested on: VDR:RXRa (NR concentration 270 nM, RXRa partner concentration 90 nM)
Test: PBM binding z-score (relative to random genomic background probes); higher = stronger binding; sequences stand for … in GC…GCGATTGACAGCGTAGAATGAAGG
Protocol: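 Protein-binding microarray (Agilent 4x180K custom design, double-stranded 60-nt probes: 5' GC cap, 34-nt variable region, 24-nt constant primer region; full probe sequence given). Purified or IVT nuclear receptor:RXRα heterodimers (3:1 NR:RXRα, mostly 270:90 nM) or homodimers were incubated for 1 h in PBS with 2% milk and no ligand, then detected with Alexa488 antibodies. Fluorescence from o1-orientation probes (~5 replicates averaged) was converted to z-scores against 500 random hg19 background probes. Variable regions are seed direct-repeat (DR0–DR5) sites, all their single-nucleotide variants and half-site ablations.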

| Sequence | PBM binding z-score |
| --- | --- |
| ACTAGCAGGCCAAGTTTGGGTCACTCAAACAAAG | 0.525 |
| TAGCCTAGGTCACGCGGGCCAGTATAGTGTCGGC | 3.35 |
| CCTATTAGTTGACCATAAAGGCAACCGAAGCTCG | 0.841 |
| TATACAGGGTAAAAGGCCAGAGTACGAATGTCGA | 0.433 |
| TCATATACGTAAACAGGTGAAAGTCCGTAAGTTA | 1.38 |
| TAGCCAAGGTCATGCGGGCCAGTATAGTGTCGGC | 5.15 |
| CGTCCAAGGTCAGAGCGGTCAGTGAATGCCGAGT | 5.45 |
| CCTGCTAGGTCAATGGTCAGTTAAAGCAGCTCGC | 0.89 |
| CTCCCAAGGTGAACAAGGTCGTTGATTACTATTC | 6.09 |
| TAGCCTAGGTCAATCAGGGGCCAGTATAGAAAGC | 2.32 |
| TCTTGTAGATCAAAGGTTAAGAATGCCGAAGCCT | 1.7 |
| AGAATGAGGCTATACGTAGATCAGGGAAGAAAGT | -0.45 |
| ATCTCTAGGTAACCAAATTCAGTGAATGCCGAAC | 0.296 |
| CGTCCAAGTTCAAAGGTCAGTGAAGAGATGACGG | 6.37 |
| ACTATTAGTTGACTTAGGGCCACCGATACGACGC | 0.067 |
| TCAGACAAGTGAAGGTAACTCAGGTACGCAGTCG | 0.46 |
| CGTCCTAGGTCAAGGTCAGTGAAAGAGACTCGAA | 3.2 |
| CTCGAAAGGTCGTGCTCAGCTGAGTATACCAAAC | 3.17 |
| GCGACTGGGGCATCAGCAGGTTACCCTAACTTAA | -0.249 |
| CAACCTAGGTCAGGGCCAGTATAGGAGGAACGTT | 0.746 |

| Sequence | PBM binding z-score |
| --- | --- |
| CCAGCCAGGTGAGAAGGTAACTCAGCCTCGATTA | -0.314 |
| CCTAGTTGCTCAGGAGGTCACACACCGGATATGA | 3.76 |
| ACTTACGGGTCAACGAGGTTATCGCACGCGTATA | 7.77 |
| TGAATGAGGTTATCAGATCAGGGAACGTTGCAAA | 1.04 |
| ACTAGCAGGCCAAGGGTCACTCATGATTAGTCCG | 2.64 |
| ATCTCTAGGTAACAAGTTCAGCGAAAGAGAGGAC | 2.45 |
| AGAATGAGGTTATTGAGATCAGGGAATTGCGGTC | 3.35 |
| TTCCCAAGGTGAGCTGAGGTCGTTGATCCAACTC | 4.13 |
| CCGAATGGGGCAAGGTTACCATAACGCACAGCCA | 0.34 |
| CCTACTGGGCCACGAAAGGTCATTGTTTCAGTGA | 4.25 |
| CCGACTGGGGCAAAGGCTACCATACTCAGTACGA | -0.358 |
| TCTGCTAGGGCAACGATGGTCAGCTAATCTGCTA | -0.552 |
| TCTAGTTGTTCAAAGGTCACACACTCGAAATGCG | 4.95 |
| CCGAGTAGGTTATGGGGAATTCAGGCAACGGTGA | 0.0968 |
| ATAGACAGGTGATGAAGGTAACTCAGGCTATCAT | 0.166 |
| AAATGTAGGTTACATCCGGGTCATTCAGGCTATG | 4.17 |
| TAGCCTAGGTCAGATCGGGCTAGTATACGCTATA | 0.302 |
| CCGACTGGGGCAAAGGTGACCATACTCAGTACGA | 0.389 |
| CCTTACGGGTCACTGACAGGTTATAGCTTTTGGA | 3.56 |
| CAAACTAGGTCTCAGAGGTCAAAGTCCGTGCGTA | 5.82 |
